{"source": "the antibiotic and cytotoxicity screens of Wong et al. (2023)", "note": "The campaign covered roughly 39,000 compounds. About 1,500 (3.8%) were called active. The sample holds actives, similar compounds and a random draw of the others, so the mix is not that of the screen."}
{"tested_on": "HSkMC (human skeletal muscle cells)", "assay": "cytotoxicity call (relative viability < 0.9)", "settings": "10 µM"}
{"smiles": "COc1ccc(NC(=O)Nc2ccc3c(c2)C(=O)N([C@@H](C)CO)C[C@H](C)[C@@H](CN(C)Cc2ccc(C(=O)O)cc2)OCCCC[C@@H](C)O3)cc1", "cytotoxicity call": "inactive"}
{"smiles": "C[C@@H]1CCCCO[C@H](CN(C)Cc2ccc3c(c2)OCO3)[C@@H](C)CN([C@@H](C)CO)C(=O)c2cc(NC(=O)NC3CCCCC3)ccc2O1", "cytotoxicity call": "inactive"}
{"smiles": "C[C@H](CO)N1C[C@H](C)[C@H](CN(C)CC2CCCCC2)OCCCC[C@H](C)Oc2ccc(NC(=O)c3ccncc3)cc2C1=O", "cytotoxicity call": "inactive"}
{"smiles": "CN(C)Cc1ccc([C@@H](N)c2ccncc2)cc1", "cytotoxicity call": "inactive"}
{"smiles": "C[C@H](CO)N1C[C@H](C)[C@@H](CN(C)C(=O)CN(C)C)Oc2cc(-c3cncnc3)ccc2S1(=O)=O", "cytotoxicity call": "inactive"}
{"smiles": "C[C@H]1CN([C@@H](C)CO)C(=O)Cc2cc(NC(=O)Nc3cccc(C(F)(F)F)c3)ccc2O[C@H]1CN(C)S(=O)(=O)c1ccc(Cl)cc1", "cytotoxicity call": "active"}
{"smiles": "C[C@@H]1CN([C@H](C)CO)C(=O)Cc2cc(NC(=O)c3ccncc3)ccc2O[C@@H]1CN(C)Cc1ccc(-c2ccccc2)cc1", "cytotoxicity call": "active"}
{"smiles": "COc1ccc(CNC(=O)[C@H](c2ccc(C)cc2)N(Cc2cccs2)C(=O)c2ccc3c(c2)OCCO3)cc1", "cytotoxicity call": "active"}
{"smiles": "COc1ccc(NC(=O)Nc2ccc3c(c2)[C@H]2C[C@H](CC(=O)NCc4ccncc4)O[C@H](CO)[C@H]2O3)cc1", "cytotoxicity call": "inactive"}
{"smiles": "Cc1noc(C)c1NC(=O)N(C)C[C@H]1OCCCC[C@@H](C)Oc2ccc(NS(=O)(=O)c3cccs3)cc2C(=O)N([C@H](C)CO)C[C@@H]1C", "cytotoxicity call": "inactive"}
{"smiles": "C[C@@H]1CN([C@@H](C)CO)C(=O)Cc2cc(NC(=O)CCCCCC(=O)Nc3ccccc3N)ccc2O[C@@H]1CN(C)Cc1ccc(Oc2ccccc2)cc1", "cytotoxicity call": "inactive"}
{"smiles": "C[C@H](CO)N1C[C@H](C)[C@H](CN(C)Cc2ccc(Cl)c(Cl)c2)OCCCC[C@H](C)Oc2ccc(NC(=O)Nc3ccc(C(F)(F)F)cc3)cc2C1=O", "cytotoxicity call": "inactive"}
{"smiles": "O=C(C[C@H]1C=C[C@H](NS(=O)(=O)c2ccc(F)cc2)[C@@H](CO)O1)NCCN1CCCCC1", "cytotoxicity call": "inactive"}
{"smiles": "CCCCCCCc1c(C)c(O)cc2c1[nH]c1ccccc12", "cytotoxicity call": "inactive"}
{"smiles": "C[C@@H]1CN([C@@H](C)CO)C(=O)c2cc(C#Cc3ccccc3F)cnc2O[C@@H]1CN(C)C(=O)Cc1ccncc1", "cytotoxicity call": "inactive"}
{"smiles": "C[C@H]1CN([C@@H](C)CO)C(=O)Cc2cc(NC(=O)Nc3ccccc3)ccc2O[C@H]1CN(C)Cc1ccc(Cl)c(Cl)c1", "cytotoxicity call": "active"}
{"smiles": "C=CCC[C@H](Cc1ccc(F)cc1)C(=O)OC[C@H](Cc1c[nH]c2ccccc12)NC(=O)[C@@H](CC=C)CC(=O)N[C@H](CO)Cc1ccccc1", "cytotoxicity call": "active"}
{"smiles": "CCCCC(=O)OC1CCC2C3CCc4cc(O)ccc4C3CCC12C", "note": "(stereo not given)", "cytotoxicity call": "inactive"}
{"smiles": "COc1cccc(NC(=O)N(C)C[C@@H]2Oc3cc(C#Cc4ccncc4)ccc3S(=O)(=O)N([C@H](C)CO)C[C@@H]2C)c1", "cytotoxicity call": "inactive"}
{"smiles": "C[C@@H]1CN([C@@H](C)CO)C(=O)c2cc(NC(=O)Nc3ccc(C(F)(F)F)cc3)ccc2O[C@H]1CN(C)Cc1ccc(Oc2ccccc2)cc1", "cytotoxicity call": "active"}
{"smiles": "Cc1noc(C)c1S(=O)(=O)Nc1cccc2c1O[C@H](CN(C)S(=O)(=O)c1ccccc1)[C@H](C)CN([C@@H](C)CO)C2=O", "cytotoxicity call": "inactive"}
{"smiles": "C[C@H]1CN([C@@H](C)CO)C(=O)CCCn2cc(nn2)CO[C@@H]1CN(C)C(=O)c1ccc(N2CCN(C)CC2)cc1", "cytotoxicity call": "inactive"}
{"smiles": "C[C@@H]1CN([C@H](C)CO)C(=O)c2cccc(NC(=O)Nc3ccc(C(F)(F)F)cc3)c2O[C@@H]1CN(C)Cc1ccc(C(F)(F)F)cc1", "cytotoxicity call": "active"}
{"smiles": "C[C@H](CO)N1C[C@H](C)[C@H](CN(C)Cc2ccc(-c3ccccc3)cc2)Oc2ccc(NC(=O)Nc3ccccc3)cc2CC1=O", "cytotoxicity call": "inactive"}
{"smiles": "CCCc1cc(=O)n2ncnc2[nH]1", "cytotoxicity call": "inactive"}
{"smiles": "COc1ccc2c3c([nH]c2c1)[C@@H](CO)N(C[C@]13CCN(CC1)S(=O)(=O)c1cn(cn1)C)C(=O)Nc1ccc(cc1)F", "cytotoxicity call": "inactive"}
{"smiles": "COc1ccc(CN(CCN(C)C)c2ncccn2)cc1.Cl", "cytotoxicity call": "inactive"}
{"smiles": "C[C@@H]1CCCCO[C@H](CN(C)C(=O)CCC(F)(F)F)[C@H](C)CN([C@@H](C)CO)C(=O)c2cc(NS(=O)(=O)c3ccc(Cl)cc3)ccc2O1", "cytotoxicity call": "inactive"}
{"smiles": "CO[C@@H](CN(C)S(=O)(=O)c1cccc(Cl)c1)[C@@H](C)CN([C@H](C)CO)S(=O)(=O)c1cccc(Cl)c1", "cytotoxicity call": "inactive"}
{"smiles": "C[C@@H]1CN([C@H](C)CO)C(=O)Cc2cc(NS(=O)(=O)c3ccc(Cl)cc3)ccc2O[C@@H]1CN(C)C(=O)Nc1cccc2ccccc12", "cytotoxicity call": "inactive"}
{"smiles": "O=C(O)CCNC(=O)c1cccc([N+](=O)[O-])c1", "cytotoxicity call": "inactive"}
{"smiles": "CC(C)NC(=O)Nc1ccc2c(c1)C(=O)N([C@@H](C)CO)C[C@H](C)[C@@H](CN(C)Cc1ccc3c(c1)OCO3)O2", "cytotoxicity call": "inactive"}
{"smiles": "CCCCCCCCCCCCCCCC[N+](C)(C)CCN(Cc1ccc(OC)cc1)c1ncccn1", "cytotoxicity call": "active"}
{"smiles": "O=C1CN(C(=O)c2ccccc2)C(=S)N1", "cytotoxicity call": "inactive"}
{"smiles": "CN(C)CCOC(=O)COc1ccc(Cl)cc1.Cl", "cytotoxicity call": "inactive"}
{"smiles": "C[C@@H]1CCCCO[C@@H](CN(C)C(=O)Cc2ccccc2)[C@@H](C)CN([C@@H](C)CO)C(=O)c2cc(NS(=O)(=O)c3ccc(Cl)cc3)ccc2O1", "cytotoxicity call": "inactive"}
{"smiles": "C[C@H](CO)N1C[C@H](C)[C@H](CN(C)C(=O)Nc2cccc(Cl)c2Cl)OCc2ccccc2-c2c(n(C)c3ccccc23)C1=O", "cytotoxicity call": "inactive"}
{"smiles": "C[C@H]1CN([C@@H](C)CO)C(=O)c2cccc(NS(=O)(=O)c3cn(C)cn3)c2O[C@H]1CN(C)S(=O)(=O)c1ccc(F)cc1", "cytotoxicity call": "inactive"}
{"smiles": "C[C@H](CO)N1C[C@H](C)[C@H](CN(C)Cc2ccccc2)Oc2ccc(NC(=O)Nc3ccc(C(F)(F)F)cc3)cc2CC1=O", "cytotoxicity call": "active"}
{"smiles": "C[C@@H]1CN([C@@H](C)CO)C(=O)c2cc(NC(=O)Nc3ccc4c(c3)OCO4)ccc2O[C@@H]1CN(C)C(=O)Nc1cccc2ccccc12", "cytotoxicity call": "active"}
{"smiles": "C[C@@H]1CN([C@H](C)CO)S(=O)(=O)c2ccc(C3=CCCC3)cc2O[C@H]1CN(C)S(=O)(=O)c1cn(C)cn1", "cytotoxicity call": "inactive"}
{"smiles": "CCC(=O)Nc1ccc(Cl)cc1", "cytotoxicity call": "inactive"}
{"smiles": "C[C@@H]1CN([C@@H](C)CO)C(=O)c2cc(NC(=O)Nc3ccc(C(F)(F)F)cc3)ccc2O[C@@H]1CN(C)C(=O)Nc1ccc(F)cc1", "cytotoxicity call": "active"}
{"smiles": "COc1ccc(NC(=O)Nc2ccc3c(c2)C(=O)N([C@@H](C)CO)C[C@@H](C)[C@H](CN(C)Cc2ccc(Cl)c(Cl)c2)OCCCC[C@@H](C)O3)cc1", "cytotoxicity call": "inactive"}
{"smiles": "C[C@H](CO)N1C[C@H](C)[C@@H](CN(C)C(=O)c2ccncc2)OCCCC[C@H](C)Oc2ccc(NS(C)(=O)=O)cc2C1=O", "cytotoxicity call": "inactive"}
{"smiles": "O=C(O)[C@H]1C[C@@H](CP(=O)(O)O)CCN1", "cytotoxicity call": "inactive"}
{"smiles": "COCC(=O)N1C[C@H](C)[C@H](OC)CN(C)C(=O)c2cc(NC(=O)c3cc(C)on3)ccc2OC[C@H]1C", "cytotoxicity call": "inactive"}
{"smiles": "C[C@@H]1CN([C@H](C)CO)C(=O)Cc2cc(NS(=O)(=O)c3ccc(Cl)cc3)ccc2O[C@@H]1CN(C)Cc1ccc(Cl)c(Cl)c1", "cytotoxicity call": "active"}
{"smiles": "COc1ccc(C#Cc2ccc3c(c2)[C@]2(C(=O)N3)[C@H](C(=O)N3CCc4cc(OC)c(OC)cc4C3)[C@H]3C(=O)O[C@H](c4ccccc4)[C@H](c4ccccc4)N3[C@@H]2c2ccc(O)cc2)cc1", "cytotoxicity call": "inactive"}
{"smiles": "COc1ccc([C@H]2CC=CC[C@H](C)Oc3ccccc3C(=O)N(C)[C@H](Cc3ccccc3)C(=O)N2)c(OC)c1", "cytotoxicity call": "inactive"}
{"smiles": "O=S(=O)(c1c[nH]c2ncccc12)N1CC(S(=O)(=O)N2CCOCC2)C1", "cytotoxicity call": "inactive"}
{"smiles": "C[C@@H]1CN([C@@H](C)CO)C(=O)Cc2cc(NS(=O)(=O)c3ccc(F)cc3)ccc2O[C@H]1CN(C)Cc1ccc(Cl)c(Cl)c1", "cytotoxicity call": "inactive"}
{"smiles": "CC(C)NC(=O)Nc1ccc2c(c1)CC(=O)N([C@@H](C)CO)C[C@H](C)[C@H](CN(C)Cc1ccc3c(c1)OCO3)O2", "cytotoxicity call": "inactive"}
{"smiles": "C[C@H](CO)N1C[C@H](C)[C@@H](CN(C)S(=O)(=O)c2ccc(-c3ccccc3)cc2)OCc2cn(nn2)CCCC1=O", "cytotoxicity call": "inactive"}
{"smiles": "O=C1[C@@H]2[C@@H](C(=O)N1CCO)[C@@H]1C=C[C@@H]2C1", "cytotoxicity call": "inactive"}
{"smiles": "C[C@@H]1CN([C@H](C)CO)C(=O)c2cc(NS(=O)(=O)c3ccc(Cl)cc3)ccc2O[C@@H]1CN(C)Cc1ccc(C(F)(F)F)cc1", "cytotoxicity call": "active"}
{"smiles": "Cc1noc(C)c1NC(=O)Nc1cccc2c1O[C@H](CN(C)Cc1ccc(Cl)c(Cl)c1)[C@H](C)CN([C@@H](C)CO)C2=O", "cytotoxicity call": "inactive"}
{"smiles": "C[C@@H]1CN([C@H](C)CO)C(=O)Cc2cc(NC(=O)Nc3ccc(F)cc3)ccc2O[C@H]1CN(C)C(=O)Nc1ccc(C(F)(F)F)cc1", "cytotoxicity call": "inactive"}
{"smiles": "C[C@@H]1CN([C@H](C)CO)C(=O)c2cc(NS(=O)(=O)c3ccc(Cl)cc3)ccc2O[C@H]1CN(C)Cc1ccc(C(=O)Nc2ccccc2N)cc1", "cytotoxicity call": "inactive"}
{"smiles": "COc1ccc(S(=O)(=O)N(C)C[C@H]2Oc3ccc(NC(=O)Cc4ccccc4)cc3C(=O)N([C@@H](C)CO)C[C@@H]2C)cc1", "cytotoxicity call": "inactive"}
{"smiles": "C[C@@H]1CN([C@@H](C)CO)C(=O)c2cc(NC(=O)Nc3cccc4ccccc34)ccc2O[C@@H]1CN(C)S(=O)(=O)c1ccc(Cl)cc1", "cytotoxicity call": "inactive"}
{"smiles": "C[C@@H]1CCCCO[C@@H](CN(C)Cc2ccccc2)[C@H](C)CN([C@@H](C)CO)C(=O)c2cc(NC(=O)Nc3cccc4ccccc34)ccc2O1", "cytotoxicity call": "inactive"}
{"smiles": "C[C@H](CO)N1C[C@H](C)[C@H](CN(C)Cc2ccc(Oc3ccccc3)cc2)Oc2ccc(NS(=O)(=O)c3ccc(Cl)cc3)cc2CC1=O", "cytotoxicity call": "active"}
{"smiles": "C[C@@H]1CN([C@H](C)CO)C(=O)c2cc(NC(=O)Cc3cn(C)c4ccccc34)ccc2O[C@H]1CN(C)C(=O)Nc1ccc(C(F)(F)F)cc1", "cytotoxicity call": "inactive"}
{"smiles": "C[C@H]1CN([C@@H](C)CO)C(=O)c2cc(NC(=O)Nc3ccc(C(F)(F)F)cc3)ccc2O[C@@H]1CN(C)Cc1ccc(Oc2ccccc2)cc1", "cytotoxicity call": "inactive"}
